According to PubChem BioAssay:
The source made the active and inactive calls.

Legend:
[1] = optical density shifts of acrAB sulA E. coli – strain DRC41, OD650, 48 h, E. coli filamentation inducer project, primary screen (AID 1152); settings: higher = more signal, called active from +8 up or from −8 down;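 note: E. coli MC1000 strain DRC41 lacking acrAB efflux pump and sulA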
[2] = probe aLefty1 binding on compound microarray – biochemical, small-molecule microarray, 635/667 nm fluorescence, primary screen (AID 1153); settings: higher = more signal;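 note: score merges spot fluorescence with signal-to-noise ratio from the scanned slide images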
[3] = plasmodial surface anion channel blockers, osmotic lysis – cell-based, P. falciparum Indochina, OD700, 1 h, primary screen (AID 1154); settings: P. falciparum Indochina infected RBC osmotic lysis, higher = more signal, called active from +8 up or from −8 down
[4] = plasmodial surface anion channel blockers, osmotic lysis – cell-based, P. falciparum Indochina, OD700, 2 h, primary screen (AID 1155);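 note: lysis reports solute entry through the parasite surface anion channel PSAC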; settings: P. falciparum Indochina infected erythrocytes, higher = more signal, called active from +8 up or from −8 down
[5] = changes in parasitized red cell lysis, either direction – P. falciparum Indochina, OD700, 3 h, PSAC antagonist project, primary screen (AID 1156); settings: P. falciparum-infected erythrocytes, osmotic lysis, higher = more signal, called active from +8 up or from −8 down
[6] = plasmodial surface anion channel blockers, osmotic lysis – cell-based, P. falciparum Indochina, OD700, 18 h, primary screen (AID 1157); settings: P. falciparum Indochina infected erythrocytes, osmotic lysis OD700, 18 h; higher = more signal, called active from +8 up or from −8 down
[7] = S6 kinase pathway phospho-S6 level changes – cell-based, A549, cytoblot, luminescence, serum-stimulated, primary screen (AID 1158); settings: 5 h, higher = more signal;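 note: serum-stimulated A549 lung adenocarcinoma cells; signal is phosphorylated S6 detected by cytoblot immunostaining with HRP secondary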
[8] = biological target: NADPH oxidase 2 (Homo sapiens) (UniProt P04839); test: compounds shifting NOX2 Amplex Red fluorescence – cell-based, HEK293-NOX2, PMA-stimulated, NOX inhibitor project, primary screen (AID 1159); settings: 45 min, higher = more signal, called active from +8 up or from −8 down; note: test concentration not given here
Chain of NADPH oxidase 2 (Homo sapiens) (P04839 whole entry, looked up): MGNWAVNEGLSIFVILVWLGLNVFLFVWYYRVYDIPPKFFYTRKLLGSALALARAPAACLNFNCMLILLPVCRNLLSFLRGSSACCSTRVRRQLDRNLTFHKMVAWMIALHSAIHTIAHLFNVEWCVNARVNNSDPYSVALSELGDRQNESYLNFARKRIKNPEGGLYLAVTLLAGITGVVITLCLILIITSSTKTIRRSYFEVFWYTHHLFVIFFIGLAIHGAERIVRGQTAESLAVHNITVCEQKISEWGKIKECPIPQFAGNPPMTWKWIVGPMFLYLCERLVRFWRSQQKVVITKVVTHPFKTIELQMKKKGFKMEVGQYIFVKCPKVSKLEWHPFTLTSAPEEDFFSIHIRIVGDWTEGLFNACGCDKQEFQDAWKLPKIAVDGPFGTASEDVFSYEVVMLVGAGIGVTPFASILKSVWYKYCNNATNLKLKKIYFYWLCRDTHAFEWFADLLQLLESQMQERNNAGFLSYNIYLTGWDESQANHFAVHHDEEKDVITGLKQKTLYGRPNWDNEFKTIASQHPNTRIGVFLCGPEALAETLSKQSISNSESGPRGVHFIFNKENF

[9] = biological target: NADPH oxidase 4 (Homo sapiens) (UniProt Q9NPH5); test: compounds shifting NOX4 Amplex Red fluorescence – cell-based, HEK293-NOX4, tetracycline-induced, NOX inhibitor project, primary screen (AID 1160); settings: HEK293-NOX4, Amplex Red H2O2 fluorescence, 45 min; higher = more signal, called active from +8 up or from −8 down
Chain of NADPH oxidase 4 (Homo sapiens) (Q9NPH5 whole entry, looked up): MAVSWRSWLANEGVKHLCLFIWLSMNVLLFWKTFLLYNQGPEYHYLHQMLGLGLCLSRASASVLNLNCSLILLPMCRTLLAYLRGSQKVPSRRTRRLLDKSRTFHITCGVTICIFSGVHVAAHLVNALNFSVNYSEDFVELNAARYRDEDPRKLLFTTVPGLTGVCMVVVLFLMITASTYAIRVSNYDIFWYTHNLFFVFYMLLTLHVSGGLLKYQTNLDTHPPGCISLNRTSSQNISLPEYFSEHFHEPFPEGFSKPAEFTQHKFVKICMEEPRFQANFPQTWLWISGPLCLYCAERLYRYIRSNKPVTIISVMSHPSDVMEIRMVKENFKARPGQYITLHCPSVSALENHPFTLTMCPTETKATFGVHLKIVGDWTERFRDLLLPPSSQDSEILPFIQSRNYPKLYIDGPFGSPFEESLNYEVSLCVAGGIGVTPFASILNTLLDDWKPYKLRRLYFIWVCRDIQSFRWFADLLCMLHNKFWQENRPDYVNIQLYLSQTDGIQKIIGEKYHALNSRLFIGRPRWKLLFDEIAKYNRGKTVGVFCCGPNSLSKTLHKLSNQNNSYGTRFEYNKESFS

[10] = biological target: NADPH oxidase 5 (Homo sapiens) (UniProt Q96PH1); test: compounds shifting NOX5 Amplex Red fluorescence – cell-based, HEK293-NOX5, NOX inhibitor project, primary screen (AID 1161); settings: HEK293-NOX5, ionomycin, 45 min, higher = more signal
Chain of NADPH oxidase 5 (Homo sapiens) (Q96PH1 whole entry, looked up): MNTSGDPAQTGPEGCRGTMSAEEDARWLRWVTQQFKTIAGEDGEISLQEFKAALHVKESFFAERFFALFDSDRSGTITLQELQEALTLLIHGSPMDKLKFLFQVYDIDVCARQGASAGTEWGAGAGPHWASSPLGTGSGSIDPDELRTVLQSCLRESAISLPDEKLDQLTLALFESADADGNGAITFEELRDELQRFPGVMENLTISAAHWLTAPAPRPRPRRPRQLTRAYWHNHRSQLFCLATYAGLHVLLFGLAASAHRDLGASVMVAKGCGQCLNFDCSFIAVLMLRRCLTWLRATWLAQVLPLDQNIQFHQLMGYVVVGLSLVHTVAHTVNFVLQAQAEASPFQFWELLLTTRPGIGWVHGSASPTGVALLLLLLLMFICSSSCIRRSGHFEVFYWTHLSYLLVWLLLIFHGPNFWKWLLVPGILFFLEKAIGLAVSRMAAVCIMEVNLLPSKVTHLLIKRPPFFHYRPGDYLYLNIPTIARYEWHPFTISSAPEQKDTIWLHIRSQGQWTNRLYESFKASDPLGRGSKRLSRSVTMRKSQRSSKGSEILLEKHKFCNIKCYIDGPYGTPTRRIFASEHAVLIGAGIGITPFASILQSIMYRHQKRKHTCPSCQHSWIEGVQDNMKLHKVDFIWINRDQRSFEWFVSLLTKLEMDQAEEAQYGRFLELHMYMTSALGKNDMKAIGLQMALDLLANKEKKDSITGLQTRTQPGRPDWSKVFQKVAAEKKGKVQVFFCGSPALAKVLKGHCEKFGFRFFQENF

[11] = compound effects on lung adenocarcinoma cell viability – A549, calcein-AM fluorescence, 48 h, basal, profiling panel (AID 1162); settings: higher = more signal; note: test concentration not given here
[12] = compound effects on differentiated 3T3-L1 adipocyte viability – cell-based, 3T3-L1 adipocytes, calcein-AM fluorescence, 48 h, basal, profiling panel (AID 1163); settings: 3T3-L1 adipocytes viability, higher = more signal; note: test concentration not given here
[13] = compound effects on hepatocellular carcinoma cell viability – HepG2, calcein-AM fluorescence, 48 h, basal, profiling panel (AID 1164); settings: higher = more signal; note: test concentration not given here
[14] = compound effects on multiple myeloma cell viability – MM1S, calcein-AM fluorescence, 48 h, basal, profiling panel (AID 1165); settings: higher = more signal;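 note: viability of MM1S multiple myeloma cells under basal unstimulated conditions; test concentration not given here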
[15] = calcein-AM signal in unstimulated myeloma cells – cell-based, calcein-AM fluorescence, 48 h, PK04 Diversity Set, profiling panel (AID 1166); settings: RPMI8226 myeloma viability, higher = more signal;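 note: cells grown under basal conditions without added stimulus; test concentration not given here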
[16] = JC-1 mitochondrial signal, unstimulated HepG2 cells – cell-based, JC-1 fluorescence, 24 h, 100 nL compound, profiling panel (AID 1167); settings: HepG2 mitochondrial potential, higher = more signal; note: test concentration not given here
[17] = JC-1 mitochondrial signal, unstimulated adipocytes – cell-based, JC-1 fluorescence, 3T3-L1 adipocytes, 24 h, 100 nL compound, profiling panel (AID 1168); settings: JC-1 mitochondrial fluorescence, higher = more signal, called active from +8 up or from −8 down; note: test concentration not given here
[18] = JC-1 mitochondrial signal, unstimulated myeloma cells – cell-based, JC-1 fluorescence, RPMI8226, 24 h, 100 nL compound, profiling panel (AID 1169); settings: JC-1 mitochondrial potential fluorescence, higher = more signal; note: test concentration not given here
[19] = JC-1 mitochondrial signal, unstimulated MM1S myeloma – cell-based, JC-1 fluorescence, 24 h, 100 nL compound, profiling panel (AID 1170); settings: MM1S mitochondrial potential, higher = more signal; note: test concentration not given here
[20] = resazurin metabolic signal in A549 cells – cell-based, resazurin fluorescence, 24 h, PK04 Diversity Set, profiling panel (AID 1171); settings: A549 viability, higher = more signal, called active from +8 up or from −8 down; note: test concentration not given here

For O=C1OCCC=C[C@H]2OC34C=CCN(Cc5ccccc5)C(=O)[C@H]3N(CCO)C(=O)[C@@H]4C12 (stereo not given in full), the z-score [1] was 2.51 (inactive), the composite z-score [2] was -0.133 and the z-score [3] was 1.07 (inactive). The z-score [4] was -0.436 (inactive), the z-score [5] was -0.769 (inactive) and the z-score [6] was -0.8 (inactive). For the same compound, the z-score [7] was 1.82, the z-score [8] was 0.681 (inactive) and the z-score [9] was -0.573 (inactive). The z-score [10] was 0.869, the z-score [11] was -0.0905 and the z-score [12] was 1.64. It also gave a z-score [13] of -0.781, a z-score [14] of 0.918 and a z-score [15] of -0.125. The z-score [16] was 0.207, the z-score [17] was 0.903 (inactive) and the z-score [18] was 0.374. For the same compound, the z-score [19] was 0.183 and the z-score [20] was -0.727 (inactive).
In the case of COc1cc(Cc2cc3c(c(CCc4ccccc4)n2)[Si](C(C)C)(C(C)C)OC3)cc(OC)c1OC, the z-score [1] was -0.655 (inactive), the composite z-score [2] was -0.0501 and the z-score [3] was 2.06 (inactive). The z-score [4] was 0.481 (inactive), the z-score [5] was -0.411 (inactive) and the z-score [6] was -0.232 (inactive). For the same compound, the z-score [7] was -0.475, the z-score [8] was -0.195 (inactive) and the z-score [9] was -0.231 (inactive). The z-score [10] was -2.59, the z-score [11] was 0.557 and the z-score [12] was -1.22. For the same compound, the z-score [13] was -0.202, the z-score [14] was -2.17 and the z-score [15] was -4.13. For the same compound, the z-score [16] was 0.756, the z-score [17] was -0.411 (inactive) and the z-score [18] was -0.799. The z-score [19] was -0.234 and the z-score [20] was 2.12 (inactive).
In the case of CO[C@H]1COC(=O)CC=C[C@@H](C)COC(=O)[C@@H](C)NC(=O)CC=C[C@@H]1C, the z-score [1] was -0.414 (inactive), the composite z-score [2] was -0.276 and the z-score [3] was -0.401 (inactive). For the same compound, the z-score [4] was -0.599 (inactive), the z-score [5] was -0.768 (inactive) and the z-score [6] was -0.872 (inactive). For the same compound, the z-score [7] was 2.57, the z-score [8] was -0.206 (inactive) and the z-score [9] was 0.534 (inactive). It also gave a z-score [10] of 0.984, a z-score [11] of 0.43 and a z-score [12] of 0.688. The z-score [13] was 1.37, the z-score [14] was 0.344 and the z-score [15] was 0.615. For the same compound, the z-score [16] was 1.24, the z-score [17] was 1.87 (inactive) and the z-score [18] was -0.258. The z-score [19] was 1.52 and the z-score [20] was 0.372 (inactive).
For CCCC[C@@H]1C[C@H]1[C@@H](NC(=O)c1cccs1)c1ccc(Cl)cc1, the z-score [1] was -1.06 (inactive), the composite z-score [2] was -0.124 and the z-score [3] was 0.492 (inactive). The z-score [4] was -0.696 (inactive), the z-score [5] was 1.13 (inactive) and the z-score [6] was -1.93 (inactive). For the same compound, the z-score [7] was 1.38, the z-score [8] was -3.93 (inactive) and the z-score [9] was -6.76 (inactive). For the same compound, the z-score [10] was -2.26, the z-score [11] was -1.36 and the z-score [12] was 1.11. For the same compound, the z-score [13] was -1.02, the z-score [14] was -0.992 and the z-score [15] was -2.99. The z-score [16] was -1.16, the z-score [17] was 0.53 (inactive) and the z-score [18] was -0.912. The z-score [19] was -0.53 and the z-score [20] was 0.6 (inactive).
For Cc1ccc(S[C@]2(C(=O)O)CC(=O)N(Cc3ccccc3)[C@@H]2c2ccc(CO)cc2)cc1, the z-score [1] was 2.89 (inactive), the composite z-score [2] was 0.0215 and the z-score [3] was 2.85 (inactive). For the same compound, the z-score [4] was -0.263 (inactive), the z-score [5] was 1.09 (inactive) and the z-score [6] was -0.707 (inactive). The z-score [7] was 0.462, the z-score [8] was -0.198 (inactive) and the z-score [9] was -0.197 (inactive). For the same compound, the z-score [10] was 1.6, the z-score [11] was 0.633 and the z-score [12] was -0.671. The z-score [13] was -0.18, the z-score [14] was -0.476 and the z-score [15] was 0.607. For the same compound, the z-score [16] was 0.536, the z-score [17] was 0.923 (inactive) and the z-score [18] was 0.118. For the same compound, the z-score [19] was -0.418 and the z-score [20] was 0.477 (inactive).
For O=C1O[C@@H](c2ccccc2)[C@@H](c2ccccc2)N2[C@@H](c3ccc(O)cc3)[C@]3(C(=O)Nc4ccc(C#CC5(O)CCCCCC5)cc43)[C@@H](C(=O)Nc3nc4ccccc4s3)[C@H]12, the z-score [1] was 1.74 (inactive), the composite z-score [2] was 0.271 and the z-score [3] was 0.733 (inactive). The z-score [4] was -0.232 (inactive), the z-score [5] was 0.445 (inactive) and the z-score [6] was -0.713 (inactive). For the same compound, the z-score [7] was 1.16, the z-score [8] was 1.62 (inactive) and the z-score [9] was -1.27 (inactive). It also gave a z-score [10] of 1.96, a z-score [11] of 1.46 and a z-score [12] of 2.07. For the same compound, the z-score [13] was 0.417, the z-score [14] was -1.55 and the z-score [15] was -1.97. The z-score [16] was -2.15, the z-score [17] was -0.444 (inactive) and the z-score [18] was -0.567. For the same compound, the z-score [19] was 0.159 and the z-score [20] was 1.2 (inactive).
In the case of Cc1ccc(S[C@]2(C(=O)O)CC(=O)N(Cc3cc(C(F)(F)F)cc(C(F)(F)F)c3)[C@@H]2c2ccc(CO)cc2I)cc1, the z-score [1] was 0.367 (inactive), the composite z-score [2] was 0.26 and the z-score [3] was 5.86 (inactive). For the same compound, the z-score [4] was 0.877 (inactive), the z-score [5] was 1.03 (inactive) and the z-score [6] was 0.522 (inactive). The z-score [7] was 0.243, the z-score [8] was 1.75 (inactive) and the z-score [9] was -2.5 (inactive). The z-score [10] was 0.547, the z-score [11] was 0.673 and the z-score [12] was 0.429. The z-score [13] was 0.324, the z-score [14] was -3 and the z-score [15] was -2.22. For the same compound, the z-score [16] was -0.338, the z-score [17] was -0.459 (inactive) and the z-score [18] was -0.325. The z-score [19] was -1.36 and the z-score [20] was 0.288 (inactive).
For O=C1c2ccccc2[C@@]2(Cc3ccccc3N(CC(F)(F)F)C2=O)[C@H](c2ccc(CO)cc2)N1C1CCCCC1, the z-score [1] was 0.969 (inactive), the composite z-score [2] was 0.062 and the z-score [3] was 0.856 (inactive). The z-score [4] was 0.81 (inactive), the z-score [5] was 0.0811 (inactive) and the z-score [6] was 0.427 (inactive). The z-score [7] was 0.0443, the z-score [8] was 0.161 (inactive) and the z-score [9] was -0.501 (inactive). For the same compound, the z-score [10] was 0.239, the z-score [11] was -0.449 and the z-score [12] was 0.747. The z-score [13] was -0.0145, the z-score [14] was 0.129 and the z-score [15] was -1.27. For the same compound, the z-score [16] was -0.0304, the z-score [17] was 0.701 (inactive) and the z-score [18] was 1.06. The z-score [19] was 0.933 and the z-score [20] was 0.304 (inactive).
